Each structure is given as a SMILES string. The campaign covered roughly 48,000 compounds. About 13,000 (27%) showed an effect of 50% or more. This is one part of the list.

This assay concerns Wolbachia pipientis. The assay can be described thus: Anti-Wolbachia Cell-Based Screen. On the set-up: scale not given: in the data most compounds retested in dose-response had high values. The conditions noted are these: 5 µM. Type of assay: functional.
`Cc1cnn(C2CCCN(C(=O)CCc3cscn3)C2)c1` (centres undefined): the “Percent Effect” value was found to be 115.3%.
Then `N#Cc1ccc(N2CCCC2Cn2cccn2)nc1` (centres undefined), with 15.37%; and `COc1cc(F)ccc1N(C)Cc1cccnc1`, with -2.533%.
For `CN(C)C(=O)CN1CCC2(CC1)COc1ccccc1S(=O)(=O)N(C)C2.O=C(O)C(F)(F)F` the value was 107.3%.
Then `CN(C)Cc1ccnc(C2CCCN2Cc2cc[nH]n2)n1` (centres undefined), with -4.978%; and `O=C(O)c1nn(CC2CC2)c2c1CN(S(=O)(=O)c1cccnc1)CC2`, with -14.04%; and `COCCn1ccnc1CN1CCc2[nH]cnc2C1c1cnn(C)c1C` (centres undefined), with 99.98%.
Regarding `O=C(Cc1ccc(F)cc1)NCCNS(=O)(=O)C1CCCC1`, the “Percent Effect” value worked out at 108.3%.
Then `COCCCN(Cc1ccncc1)C(=O)C1COc2ccccc2C1` (centres undefined), with -18.33%.
As for `Nc1nc2c(c(NC(=O)Nc3ccc(Cl)c(Cl)c3)n1)CCCC2`, the “Percent Effect” value came to 4.347%.
With `N#CCCCn1nnc(C2(NC(=O)c3ccccc3)CCCC2)n1`, the “Percent Effect” value is recorded as -18.68%.
On to `CCOC1CC2(CCN(C(=O)Cc3ccccn3)CC2)C1.O=C(O)C(F)(F)F`, for which the “Percent Effect” value is listed as -13.33%.
Then `CN(Cc1ccccc1O)C(=O)NC1CCCN(c2ncccn2)C1` (centres undefined), with -16.23%.
Then `Cc1nnc(CN(Cc2ccc(Cl)c(Cl)c2)C(C)C)o1`, with 6.742%; and `COc1ccccc1N1CCCC(Nc2ncccn2)C1=O` (centres undefined), with -13.39%; and `COc1cccc(-c2n[nH]c3c2CN(C(=O)c2oc(C)cc2C)CC3)c1`, with 3.438%.
On to `CCOc1ccc(NC(=O)c2cnc(N3CCCC3)nc2C)cc1`, for which the “Percent Effect” value was 17.2%.
For `O=C(Nc1cnn(-c2ccccc2Cl)c1)N[C@@H]1C=C[C@H](CO)C1` the value was -14.17%; for `Cc1noc(C)c1NC(=O)CCn1cc(Br)ccc1=O`, 5.297%; for `CCN(CC)[C@@H]1CN(Cc2cnn(C)c2)[C@@H]2COC[C@H]12`, 6.266%.
For `O=C(O)C(F)(F)F.c1cc(CN2C[C@H](OCC3CCOCC3)[C@H]3COC[C@H]32)co1` the value was 84.18%; for `O=C(O)C(F)(F)F.O=C([C@@H]1C[C@H]2[C@H](CCN2Cc2nccs2)O1)N1CCOCC1`, -8.158%; for `Cc1nc(C)n(CC2CN(CC(=O)Nc3nccs3)CCO2)n1` (centres undefined), 1.962%.
For `O=C(NCc1ccccn1)Nc1ccc2[nH]nnc2c1` the value was -4.844%; for `COc1ccc2c(c1)nc1n2[C@@H](CNCc2ncccc2C)COC1`, -5.483%.
With `CC(NCc1ccc(OCC(N)=O)cc1)c1ccc2c(c1)CCCC2` (centres undefined), the “Percent Effect” value was -9.081%.
For `CN(C)c1ncc(CNC2CC(=O)N(CCc3cccc(Cl)c3)C2)s1` (centres undefined) the value was 116.6%; for `Cn1cc(C(=O)N2CC[C@@]3(O)CCN(C(=O)C4CCC4)C[C@H]3C2)cn1`, -11.15%.
For `COc1ccccc1-c1noc(CN2CCCC2Cn2cccn2)n1` (centres undefined) the value was -4.509%.
For `CCc1cc(C(=O)N2CCC3(CCCN(CC4CC4)C3=O)C2)cs1` (centres undefined) the value was 55.55%; for `CNC(=O)Cc1ccc(NC(=O)NCc2nc(C)sc2C)cc1`, 5.733%.
Regarding `CSCCC(O)C(=O)N1CCC(OCc2cccnc2)CC1` (centres undefined), the “Percent Effect” value is on record as -3.942%.
Then `CCC(CNC(=O)OC)(OC)c1ccccc1` (centres undefined), with 1.829%; and `COC1CCN(c2cc(C(C)C)nc3ccnn23)C1` (centres undefined), with -6.556%; and `CC1CCN(C(=O)CN(Cc2ccco2)C2CC2)CC1`, with 16.65%.
For `Cc1ccccc1C(C(=O)N1CCN(C(=O)c2ccc[nH]2)CC1)N(C)C` (centres undefined) the value was 2.077%; for `O=C(NCc1ccccc1)c1nnc2ccc(N3CCOCC3)cc2n1`, 4.321%.
On to `CN1CCO[C@@H]2CN(C(=O)c3ccc4[nH]ccc4c3)CC[C@@H]2C1.O=C(O)C(F)(F)F`, for which the “Percent Effect” value worked out at -13.85%.
Then `Cc1ncc(-c2ccnc(SCCN(C)C)n2)c(-c2ccco2)n1`, with 91.76%; and `CO[C@H]1COCCN(C(=O)c2ccc(C#N)cc2)C1`, with 6.544%.
Consider `Cc1nc(N2CCOCC2)nc2c1CCN(Cc1nccn1C)CC2.O=C(O)C(F)(F)F`, for which the “Percent Effect” value is 110.5%.
For `Cc1cc(CN(C)C(=O)Nc2cnc3c(c2)c(C)nn3C)no1` the value was 2.843%; for `CCc1nc2ccccc2c(=O)n1CC1(O)CCN(C(=O)C2CC2)CC1.Cl`, 111.9%; for `CCN(CC(F)(F)F)C(=O)C1CCCN(Cc2cscn2)C1` (centres undefined), 6.1%.
As to `O=C(C(CNCc1ccncc1)c1ccccc1)N1CCOCC1` (centres undefined), the “Percent Effect” value is given as 0.2839%.
Then `CN(C)CC1CSCCCN1C(=O)c1ccc(C(C)(C)C)cc1` (centres undefined), with 10.83%.
For `COC(=O)C(NC(=O)CC(C)C)c1cc(F)ccc1F` (centres undefined) the value was 110.3%; for `O=C1CC(c2ccc(C(=O)O)cc2)c2ncn(-c3ccccc3)c2N1` (centres undefined), 13.74%.
Then `CC(=O)Nc1ccsc1C(=O)N1CC[C@@H]2CC[C@H](C1)N2C`, with -9.655%; and `Cc1ccc(NS(=O)(=O)c2cnn(-c3ccccc3)c2)c(C(=O)O)c1`, with 131.3%.
For the compound `CC1CCN(C(=O)Cn2cc(I)cn2)CC1`, the “Percent Effect” value came out at 2.364%.
For `NC(=O)C1CCN(CCCNC(=O)Nc2nccs2)CC1` the value was 104.9%; for `CN1CCC(N2CCCC(C(=O)N3Cc4ccccc4C3)C2)CC1` (centres undefined), 88.48%; for `Cc1cnc(N2CCC3(CC2)CC(NC(=O)N(C)C)CO3)nc1` (centres undefined), 3.12%.

These data come from ChEMBL document CHEMBL3988442, “University of Dundee, Small-Polar-MMV Screening Library” (2021).
